Drawing on PubChem BioAssay, this text covers fold change permeability for 39 compounds.

A number with no mark means an inactive call. Calls of active or inactive are those of the source. Rule as the data show it: active = fold change permeability below about 0.7 or above about 1.3; inactive = in between.

This assay can be described thus: compounds altering in vitro BBB leakiness – cell-based, FITC-avidin fluorescence, HTS, primary screen (AID 1963498). Also: test concentration not given here. The conditions noted are these: brain endothelial barrier, actives lie on both sides.
As to `N[C@@H](CCC(=O)N[C@@H](CSN=O)C(=O)NCC(=O)O)C(=O)O`, the fold change permeability is 0.8.

For the compound `COc1cc2c(CCNC(C)=O)c[nH]c2cc1O`, the fold change permeability is 1.1.

`COc1cc2nc(N3CCN(C(=O)c4ccco4)CC3)nc(N)c2cc1OC`: the fold change permeability was 1.

With `OC(CCN1CCCCC1)(c1ccccc1)C1CCCCC1` (centres undefined), the fold change permeability was 0.8.

Regarding `CC(Nc1nc(N2CCNCC2)nc2ccccc12)c1ccccc1` (centres undefined), the fold change permeability is 2.4 (active). Then `CNC1(C)C2CCC(C2)C1(C)C` (centres undefined), with 0.8.

For the compound `Cc1cc2c(s1)Nc1ccccc1N=C2N1CCN(C)CC1`, the fold change permeability was 0.7 (active). For `NC(N)=N/N=C/c1c(Cl)cccc1Cl`, the fold change permeability is 1. With `C[C@H]1c2cccc(O)c2C(O)=C2C(=O)[C@]3(O)C(O)=C(C(N)=O)C(=O)[C@@H](N(C)C)[C@@H]3[C@@H](O)[C@@H]21`, the fold change permeability is 0.9. Consider `Cc1nc2c(OCc3ccccc3)cccn2c1CC#N`, for which the fold change permeability is 0.9. Then `NCCCCCCCCCCN`, with 0.9; and `N=C(N)c1ccc(-c2ccc(-c3ccc(C(=N)N)cc3)o2)cc1`, with 1.5 (active). For `CCCN[C@H]1CCc2nc(N)sc2C1` the value was 1.1.

As to `CN1CCN(C2Cc3ccccc3Sc3ccc(Cl)cc32)CC1` (centres undefined), the fold change permeability is 1.2. Then `CC1(C)SCCN(S(=O)(=O)c2ccc(OCC#CCO)cc2)[C@H]1C(=O)NO`, with 1.1; and `CCO/C([O-])=N/c1c[n+](N2CCOCC2)no1`, with 0.8. For the compound `c1cnc(N2CCN(Cc3ccc4c(c3)OCO4)CC2)nc1`, the fold change permeability was 1. In the case of `O=C(OCCN1CCOCC1)C1(c2ccccc2)CCCCC1`, the fold change permeability is 1. Then `COc1ccc(S(=O)(=O)N(CC(=O)NO)CC(C)C)cc1`, with 1.1.

Take `N[C@@H](C(=O)N[C@@H]1C(=O)N2C(C(=O)O)=C(Cl)CS[C@H]12)c1ccccc1`: the fold change permeability was 0.9. Then `N[C@H](C(=O)O)[C@H](O)c1ccc(O)c(O)c1`, with 0.9; and `CCNC(=O)[C@H]1O[C@@H](n2cnc3c(N)nc(NCCc4ccc(CCC(=O)O)cc4)nc32)C(O)[C@H]1O` (some centres undefined), with 1.1; and `CC/C(=N\NC(=O)c1ccnc(NCCCN2CCOCC2)c1)c1ccc(Cl)cc1O`, with 0.8. Consider `Cc1cc(O)c2c(c1)C(=O)c1cc(O)cc(O)c1C2=O`, for which the fold change permeability is 1.3 (active). Then `CC(=O)Oc1cc(C(C)C)c(OCCN(C)C)cc1C`, with 0.8.

Regarding `N[C@@H](Cc1c[nH]c2ccc(O)cc12)C(=O)O`, the fold change permeability is 1.

As for `NC(=O)C(=O)O`, the fold change permeability is 0.8. As to `CC(=O)OC(C)C[N+](C)(C)C` (centres undefined), the fold change permeability is 1. For `Oc1ccccc1O` the value was 0.9; for `C[C@H](C#Cc1ccc(Cc2ccc(F)cc2)s1)N(O)C(N)=O`, 1.1. For `Cc1nc2c([nH]1)c(=O)n(C)c(=O)n2Cc1ccco1` the value was 0.7 (active). Take `Oc1cc2c(cc1O)C(c1ccccc1)CNCC2` (centres undefined): the fold change permeability was 0.7 (active). `CN(C)CCC(c1ccccc1)c1ccccn1` (centres undefined): the fold change permeability was 1. Then `COc1cccc(OC)c1-c1cc(C(=O)NC2(C(=O)O)C3CC4CC(C3)CC2C4)nn1-c1ccc(C(=O)N(C)CCCN(C)C)cc1C(C)C` (centres undefined), with 0.9; and `O=C(O)[C@H](CC(=O)N1C[C@H]2CCCC[C@H]2C1)Cc1ccccc1`, with 1.2; and `NC(N)=NC(N)=Nc1ccccc1`, with 0.9. For `CCN(CC)CCNC(=O)c1ccc(N)cc1` the value was 0.8. Then `Oc1ccc2c(c1)OC[C@]1(O)Cc3cc(O)c(O)cc3[C@H]21`, with 1.7 (active); and `CN(C)CC/C=C1/c2ccccc2Sc2ccc(Cl)cc21`, with 1.1.
